TexasRed fluor: Total Fluorescence Counterscreen for Inhibitors of the Interaction of Thyroid Hormone Receptor and Steroid Receptor Coregulator 2; Potency, µM (highest dose often 106 µM), without a hit: top-dose fluorescence change, negative = quenching; TRb/SRC2 Texas Red total fluorescence interference; hit rate 0.29% among 280,000; active = well fitted curve in either direction with a large enough effect; inconclusive = small, poorly fitted or top-dose-only effect; also: % is scaled to controls: 0 for no effect and ±100 for the full control effect
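Flags fluorescent or light-absorbing compounds by total fluorescence, S + 2P, at 555 nm excitation and 632 nm emission. Mixture: 20 nM Texas Red SRC2 peptide, 0.6 uM human TRb LBD, 1 uM T3, 5% DMSO; compound exposure 5 h at ambient temperature.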
ERG Ets-DNA blk: qHTS for Small Molecule Inhibitors of the ERG Ets/DNA interaction; hit rate 0.028% among 370,000; fluorescence polarization, His-ERG Ets domain / labelled DNA; Potency, µM (top dose mostly 76.9 µM), for the others: at the highest dose FP activity, negative = inhibition, actives largely listed as inhibitors; active = well fitted inhibition curve with a large enough effect in the polarisation, with a control signal flat; inconclusive = small, poorly fitted or top-dose-only effect, or effect the other way, or a change in a side signal; inactive = no such curve, though single readings can be large or run the other way; the % refers to the polarisation;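 also: polarization taken with two DNA probes labelled with fluorescein and Texas red; % of control where 0% means no effect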
Target sequence (P11308 whole entry, looked up, the tested form may be a part): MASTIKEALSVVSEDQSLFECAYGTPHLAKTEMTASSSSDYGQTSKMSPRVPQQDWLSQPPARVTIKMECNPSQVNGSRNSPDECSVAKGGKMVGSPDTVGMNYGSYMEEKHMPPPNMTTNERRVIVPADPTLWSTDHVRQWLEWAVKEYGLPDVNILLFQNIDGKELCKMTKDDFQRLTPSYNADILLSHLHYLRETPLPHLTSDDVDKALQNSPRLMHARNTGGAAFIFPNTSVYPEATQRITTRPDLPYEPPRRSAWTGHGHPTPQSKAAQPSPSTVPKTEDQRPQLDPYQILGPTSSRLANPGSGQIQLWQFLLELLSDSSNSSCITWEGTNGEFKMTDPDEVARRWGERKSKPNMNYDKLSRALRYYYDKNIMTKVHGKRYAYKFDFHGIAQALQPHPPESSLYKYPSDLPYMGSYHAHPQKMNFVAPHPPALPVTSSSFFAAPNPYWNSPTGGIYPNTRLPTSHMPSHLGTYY
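His-tagged ERG Ets domain (1 uM in the protein solution; 300mM KCl, 50mM Tris-HCl, 1mM EDTA, 1mM DTT, pH 7.5) received compound, then a probe mix of 5 nM fluorescein-DNA and 100nM Texas-615-DNA. Fluorescence polarization was read for both dyes.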
GoLoco inh red: qHTS Assay for Inhibitors of RGS12 GoLoco Motif Activity (Red Fluorophore); Guanine nucleotide-binding protein G(i) subunit alpha-1 (Homo sapiens), P63096; Gai1:RGS12 GoLoco peptide FP, rhodamine, 10 min; Potency, µM (series often up to 61.6 µM), for the others: top-dose activity, negative = inhibition, hits mostly inhibitors; hit rate 0.44% among 230,000; active = well fitted inhibition curve with a large enough effect, not every such curve was filed as active; inactive = no such curve, though single readings can be large or run the other way; also: % is scaled to controls: 0 for no effect and ±100 for the full control effect; nearly all actives have a fitted effect of over 30% in size
TRb-SRC2 inh: qHTS for Inhibitors of the Interaction of Thyroid Hormone Receptor and Steroid Receptor Coregulator 2 | hit rate 0.065% among 280,000 | TRbeta-SRC2 peptide binding, fluorescence polarization; receptor liganded with 1 µM T3 | Thyroid hormone receptor beta (Homo sapiens), P10828 | Potency, µM (series often up to 106 µM), inactives show top-dose activity change, negative = inhibition, hits mostly inhibitors; active = well fitted inhibition curve with a large enough effect; inconclusive = small, poorly fitted or top-dose-only effect, or effect the other way;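 also: plate controls were bound peptide for no effect and peptide without receptor for full effect; nearly all actives have a fitted effect of over 50% in size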
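Quantitative HTS by FP: 0.6 uM TRb LBD, 20 nM labeled SRC2 20-mer, 1 uM T3, 5% DMSO; 5 hr ambient incubation; % activity per concentration and potencies from concentration series.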
Numbers without * were called inactive; u = inconclusive; x = no result shown; ! = not active in a repeat; [ ] = another dose, or the depositor's remark. Only a selection was taken, and hits are over-represented in it overall. Potency is read from the fitted curve at half-maximal effect.

SMILES	TexasRed fluor	ERG Ets-DNA blk	GoLoco inh red	TRb-SRC2 inh
CCOC(=O)c1cnc2c(C)cc(C)cc2c1Nc1ccc(S(=O)(=O)Nc2ncccn2)cc1	35µM*[quencher]	-1%	-16%	-13%[53 µM]
CO/N=C(/C(=O)NC1C(=O)N2C(C(=O)O)=C(CSc3nc(=O)c(O)nn3C)CSC12)c1csc(N)n1 (centres undefined)	-2%	x	-6%	-7%
O=S(=O)(Nc1ccc(-c2ccc(N3CCCCCC3)nn2)cc1)c1cccc(C(F)(F)F)c1	3162µM*[quencher]	5%	x	-10%
CC[n+]1cccc(-c2nc3ccccc3s2)c1	1%	7%	10µM*	2%
Cc1ccc(C)c(N2CCN(c3ncnc4c3nc3n4CCCC3)CC2)c1	20µM*[quencher]	-7%	x	-7%
Cc1ccc2ccccc2[n+]1CCCS(=O)(=O)[O-]	2%	1%	-14%	8%
Cc1ccc(CN2CCN(/N=C/c3ccc(C(=O)O)cc3)CC2)cc1	0.063µM*[quencher]	-17%	-10%	-6%
CCOCCOCCOC(C)=O	-5%[201 µM]	x	x	6%[201 µM]
COc1ccc(-c2noc(-c3ccc(C)cc3Cl)n2)cc1OC	0.13µM*[quencher]	-6%	x	-7%
ClC(Cl)Cl	-3%	x	16µM*	-1%
COC(=O)c1ccc(NC(=O)CN(Cc2ccccc2)S(=O)(=O)c2ccc(C)cc2)cc1	-2%	0%	x	1%
COc1ccc(-c2cn3c(n2)sc2cc(C(=O)Nc4cccc(OC)c4)ccc23)cc1	-17%	-6%	x	-3%
CC(=O)N1N=C(c2ccc(C)cc2)CC1c1cn(-c2ccccc2)nc1-c1cccs1 (centres undefined)	100µM*[quencher]	3%	x	-7%
COc1ccc(S(=O)(=O)N2CCCC2)c(Cl)c1Cl	-1%	-1%	-5%	-14%
Nc1c(CO)nnn1-c1ccccc1	-3%	-2%	3.2µM*	-2%
CC(=O)CSc1nnc2cc(C)c3cc(C)cc(C)c3n12	25µM*[quencher]	1%	x	-14%
Clc1ccc(/C=C\c2nc(Cl)c(-c3ccc(Cl)cc3)c(Cl)n2)cc1	x	x	2%[14.2 µM]	x
COc1ccc(CCNC(=O)c2cc(Nc3ccccc3)nc3ccccc23)cc1OC	0.0008µM*[quencher]	-20%	x	-18%
C1CNCCNCCCNCCNC1	-4%	x	9%	-9%
Cc1c(N/N=C(\C#N)C(=O)c2ccccc2)c(=O)n(-c2ccccc2)n1C	2.2µM*[quencher]	5%	-1%	-12%
O=C(Cn1c2[n+](c3ccc(C(F)(F)F)cc31)CCCCC2)Nc1ccc(Br)cc1	-3%	2%	18µM*	15%
Cc1cc(C)c2c(=O)n(CC(=O)NC3CCCC3)sc2n1	-4%	3%	3.5µM*	-1%
COc1ccc(OC)c2c1C(=O)c1ccccc1C2=O	-4%	32µM*	7.9µM*	-7%
Cc1cc(O)c(C=O)c2c1C(=O)Oc1c(COC(=O)/C=C/C(=O)O)c(O)c(C(=O)O)c(C)c1O2	7.1µM*[quencher]	x	-15%	u
N[C@H](C(=O)O)C1C(C(=O)O)C1C(=O)O (some centres undefined)	0%	x	14%	4%
SMILES	TexasRed fluor	ERG Ets-DNA blk	GoLoco inh red	TRb-SRC2 inh
CCCCn1cnc2c(SC)ncnc21	x	x	5%[14.2 µM]	x
O=c1[nH]c(=O)c2[nH]cnc2[nH]1	-1%[201 µM]	x	x	5%[201 µM]
Cc1nc(COC(=O)c2cc(O)c3ccccc3c2O)cs1	-8%	-5%	25µM*	1%
CN(C)Cc1ccc(-c2cc3onc(-c4ccccc4)c3c(=O)n2C)cc1	x	x	8%[14.2 µM]	x
Cc1ccc(F)c(C2C3C=CCCC3(C)C(=O)N2Cc2ccccc2)c1 (centres undefined)	0%	x	x	-5%
C=C[Si](OCCOC)(OCCOC)OCCOC	-2%[201 µM]	x	x	-3%[201 µM]
OC1(c2ccccc2Cl)NN=C2CCCCCN21 (centres undefined)	-2%	2%	1%	-6%
CCN1CC2=C(OC(N)=C(C#N)C2c2ccccc2)/C(=C\c2ccccc2)C1 (centres undefined)	45µM*[fluorescent]	5%	68%	45µM*
Cc1ccc(Nc2nc(N/N=C/c3c[nH]c4ccccc34)nc(N3CCOCC3)n2)cc1	631µM*[quencher]	-11%	104%	-4%
O=C(O)CCCCCCC(=O)O	3%[201 µM]	x	x	1%[201 µM]
C[Si]1(C)O[Si](C)(C)O[Si](C)(C)O1	0%[201 µM]	x	x	7%[201 µM]
Cc1cc(C)cc(OCC(=O)NCC2(N3CCOCC3)CCCCC2)c1	6%	3%	x	-2%
CC1(C)CC(N2CCCC2)=CC(=[N+]2CCCC2)C1	-1%	-4%	2µM*	0%
CCc1nn(-c2ccccc2)c2nc(-c3ccccc3OC)c3cc(OC)c(OC)cc3c12	0.14µM*[quencher]	-1%	x	-14%
N#CC1=C(N)OC2=C(CN(Cc3ccccc3)C/C2=C\c2cccnc2)C1c1cccnc1 (centres undefined)	u	-4%	-46%	u
COc1ccc2c(c1)O[C@@H](c1ccc3c(c1)OCO3)[C@H](OC(=O)N[C@H](C)C1CCCCC1)C2=O	-1%	x	32µM*	-3%
COc1cc(CNc2ccc(O)cc2)cc(Br)c1OCc1ccccc1F	-3%	-28%	-27%	2%
CCN1CCN(C(=O)c2ccc3c(c2)N(Cc2ccc(Cl)cc2)C(=O)c2ccccc2S3(=O)=O)CC1	1%	-8%	x	1%
COc1ccc(N=C2NC(=O)S/C2=C\c2ccc(N(C)C)cc2)cc1	50µM*[fluorescent]	38%	-96%	32µM*
CC[C@H](C)[C@H](N)C(=O)N[C@@H](CC(N)=O)C(=O)N1CCC[C@H]1C(=O)N[C@H](C(=O)N[C@@H](Cc1ccc(O)cc1)C(=O)N[C@@H](CCCN=C(N)N)C(=O)N[C@@H](CC(C)C)C(=O)N[C@@H](CCCN=C(N)N)C(=O)N[C@@H](Cc1ccc(O)cc1)C(N)=O)[C@@H](C)CC	0%	x	x	7%
Nc1cccc2c1C(=O)N(CC(=O)NC13CC4CC(CC(C4)C1)C3)C2=O	-2%	-16%	8%	7%
COC(=O)[C@H]1C[C@@H]1[C@H](NC(C)=O)c1ccccc1	-22%	x	1.3µM*	-8%
CN(C)CCC(=O)c1ccc(F)cc1	-6%	11%	3%	-2%
CCCCCCCCCCCCC/C=C/[C@@H](O)[C@@H](N)COP(=O)(O)O	0%	x	22µM*!	5%
COCCCNC1=C(Cl)C(=O)c2ccccc2C1=O	-3%	7%	16%	-6%
SMILES	TexasRed fluor	ERG Ets-DNA blk	GoLoco inh red	TRb-SRC2 inh
COc1ccc(CCNCc2ccc3c(c2)n(C)c(=O)n3C)cc1OC	89µM*[quencher]	1%	x	-22%
CC(C)CC(=O)NC(=S)Nc1ccc(Cl)cn1	4µM*[quencher]	-1%	52%	-21%[53 µM]
COc1ccc(N2CCN(c3ccc(C(N)=O)cc3[N+](=O)[O-])CC2)cc1	-3%	17%	8%	-4%
CC(S)C(=O)NCC(=O)O (centres undefined)	0%	x	10µM*	1%
Cc1ccc(NC(=O)Cc2ccccc2Cl)cc1S(=O)(=O)N(C)C	0.1µM*[quencher]	-4%	11%	-24%[53 µM]
CC(C)N1CC2=C(OC(N)=C(C#N)C2c2cccnc2)/C(=C/c2cccnc2)C1 (centres undefined)	45µM*[fluorescent]	-23%	-96%	45µM*
